Data on 40 compounds can be found in PubChem BioAssay (NCATS).

Inconclusive results are not listed. A number with no mark means an inactive call. Calls of active or inactive are those of the source. The call rests on the fitted dose curve; in most records, active means well fitted cell-killing curve with a large enough effect; inconclusive means small, poorly fitted or top-dose-only effect, or effect the other way; inactive means no such curve, though single readings can be large or run the other way.
Potency means the concentration at half of the fitted maximal effect.

This assay can be described thus: Quantitative High-Throughput drug screen in 47 multiple myeloma cell lines against the NCATS MIPE library collection: KMS21BM_JCRB cell viability assay (AID 1918974). The conditions noted are these: ATP luminescence, 48 h; viability: at 45.8 µM unless noted. An excerpt:
PI: Beverly A. Mock Ph.D.
Laboratory of Cancer Biology and Genetics,
Center for Cancer Research, National Cancer Institute,
National Institute of Health, Bethesda, Maryland
Drug resistance and disease progression are common in multiple myeloma (MM) patients, underscoring the need for new therapeutic combinations. […] We hypothesized that effective combinations would reduce MYC expression and enhance p16 activity. […] These preclinical data identify potentially useful drug combinations for evaluation in drug-resistant MM and reveal potential mechanisms of combined drug sensitivity.
Described herein is the primary MIPE qHTS used to cherrypick compounds. Validated compounds were then further tested for potential synergistic activiy.
[1] Peat TJ, Gaikwad SM, Dubois W, Gyabaah-Kessie N, Zhang S, Gorjifard S, Phyo Z, Andres M, Hughitt VK, Simpson RM, Miller MA, Girvin AT, Taylor A, Williams D, D'Antonio N, Zhang Y, Rajagopalan A, Flietner E, Wilson K, Zhang X, Shinn P, Klumpp-Thomas C, McKnight C, Itkin Z, Chen L, Kazandijian D, Zhang J, Michalowski AM, Simmons JK, Keats J, Thomas CJ, Mock BA. Drug combinations identified by high-throughput screening promote cell cycle transition and upregulate Smad pathways in myeloma. Cancer Lett. 2023 Aug 1;568:216284. doi: 10.1016/j.canlet.2023.216284. Epub 2023 Jun 24. PMID: 37356470; PMCID: PMC10408729.
SEQUENCE No. (e.g., 1, 2, 3, etc.); […] (e.g., Cells, Incubation, Reagent, etc.); VALUE and DESCRIPTION.
1; Cells; 5 uL; white, solid bottom 1536-well Greiner assay plate.
2; Compounds; 23 nL; Kalypsis pin tool (Wako USA) equipped with a 1536-well pin head to transfer to the assay plates.
3; Incubation; 48 hours; 37C incubation.
4; Reagent;5uL; CellTiter Glo (Promega).
5; Detector; 425V; Luminescence; Viewlux PerkinElmer.
NOTES (numbers refer to Sequence numbers above)
1. The cell-based screening methods employed in this study were like those previously published. Briefly, the corresponding myeloma cell lines were screened in 1,536-well plates with 500 cells, 5-uL per well for inhibition of cell viability (assessed by measuring ATP levels with CellTiterGlo).
2. NCATS MIPE 4.0 library of approved and investigational drugs were added using the Kalypsis pin tool. Wells treated with DMSO only for 100% viability and media only wells for 0% viability were used as controls.
3. The assay plates were covered and incubated for 48 hours in a 37C, 5% CO2 incubator with controlled humidity.
4. After 48 hours, CellTilter-GloTM luminescent substrate mix (Promega) reagent was added to the assay plate and plates we incubated for 5 min at room temperature.
5. Signal was measured as median relative luminescence units on a ViewLux (PerkinElmer) multiplate reader.
[1] Heske CM, Davis MI, Baumgart JT, Wilson K, Gormally MV, Chen L, Zhang X, Ceribelli M, Duveau DY, Guha R, Ferrer M, Arnaldez FI, Ji J, Tran HL, Zhang Y, Mendoza A, Helman LJ, Thomas CJ. Matrix Screen Identifies Synergistic Combination of PARP Inhibitors and Nicotinamide Phosphoribosyltransferase (NAMPT) Inhibitors in Ewing Sarcoma. Clin Cancer Res. 2017 Dec 1;23(23):7301-7311. doi: 10.1158/1078-0432.CCR-17-1121. Epub 2017 Sep 12. PMID: 28899971; PMCID: PMC6636827.
`NC(CO)(CO)CCc1ccc(Sc2cccc(OCc3ccccc3)c2)cc1Cl`: the Potency is 13.2 µM (active).
The same measure, in the same setting: in the case of `O=C1NC(=O)C(=Cc2ccc(-c3ccc(F)cc3)o2)S1` it was 2.09 µM (active).
With `Oc1ccc(C2=Cc3ccc(O)cc3OC2)cc1`, the Potency was 2.35 µM (active).
As for `CN(C)Cc1cccc(N=C(c2ccccc2)c2c(O)[nH]c3cc(C(=O)N(C)C)ccc23)c1`, the Potency was 9.35 µM (active).
The same measure, in the same setting: in the case of `COCCOc1nc(-c2ccc(Cl)c(Cl)c2)n(-c2ccc(NC(=O)CCl)cc2)n1` it was 16.6 µM (active).
Take `C=C1C(=O)OC2C=C(C)CCC=C(C)CCC12` (stereo not given): the Potency is 26.4 µM (active).
On the same count and under the same terms, in the case of `O=C(O)C=Cc1ccc(O)c(O)c1` it was 13.2 µM (active).
Take `O=C(Nc1c(Cl)cncc1Cl)c1ccc(OC(F)F)c(OCC2CC2)c1`: the “viability” value was 126%.
`COc1cccc([C@@H](C)NCCCc2ccccc2Cl)c1`: the Potency is 16.6 µM (active).
As to `NC1CCC(Nc2nc(Nc3ccc(C(=O)N4CCCCC4)cc3)c3ncn(-c4cccc(F)c4)c3n2)CC1` (stereo not given), the “viability” value was 146%.
For the compound `CC1(C)S[C@H]2[C@H](NC(=O)[C@@H](N)c3ccc(O)cc3)C(=O)N2[C@@H]1C(=O)O`, the Potency is 0.296 µM (active).
For `COc1ccc(-c2oc3c(CC=C(C)C)c(OC4O[C@H](CO)[C@@H](O)[C@H](O)[C@@H]4O)cc(O)c3c(=O)c2OC2O[C@@H](C)[C@H](O)[C@@H](O)[C@@H]2O)cc1` (stereo not given in full), the Potency is 9.35 µM (active).
Regarding `CC(C)C(=O)Oc1ccc(CO)cc1[C@H](CCN(C(C)C)C(C)C)c1ccccc1`, the “viability” value is 310%.
Take `O=C(O)C(O)Cc1ccc(O)c(O)c1` (stereo not given): the Potency was 0.0083 µM (active).
On the same count and under the same terms, in the case of `Clc1ccc(C(c2ccc(Cl)cc2)n2cc[n+](CC(OCc3ccc(Cl)cc3Cl)c3ccc(Cl)cc3Cl)c2)cc1` (stereo not given) it was 8.33 µM (active).
For the compound `CO[C@@H](C(=O)N1Cc2[nH]nc(NC(=O)c3ccc(N4CCN(C)CC4)cc3)c2C1)c1ccccc1`, the Potency was 1.87 µM (active).
Same read-out and setting: in the case of `O=c1c(O)c(-c2ccc(O)cc2)oc2cc(O)cc(O)c12` it was 5.9 µM (active); in that of `NC(=O)c1ccc2nc(-c3ccc(Oc4ccc(Cl)cc4)cc3)[nH]c2c1`, 18.7 µM (active); in that of `NC(=O)NN=Cc1ccc([N+](=O)[O-])o1`, 5.9 µM (active).
For the compound `COc1ccc(Cc2nccc3cc(OC)c(OC)cc23)cc1OC`, the “viability” value was 111%.
For the compound `CC1(C)CCC[C@@]2(C)[C@@H]1CC[C@@]1(C)OC(=O)C[C@H]21`, the “viability” value was 139%.
Consider `CCn1c(C(=O)N(C2CC2)C2CC2)cc2c3c(ncn3C)c(Nc3cc(C)n(C)n3)nc21`, for which the “viability” value was 149%.
On to `CN(C[C@@H]1COCCO1)S(=O)(=O)Nc1ccc2ccc3ncc(-c4cnn(C)c4)cc3c(=O)c2c1`, for which the Potency is 5.26 µM (active).
As for `CS(=O)c1ccc(-c2nc(-c3ccc(F)cc3)c(-c3ccncc3)[nH]2)cc1` (stereo not given), the viability is 1.55% [at 92.2 µM] (active).
On to `C[C@H](NC(=O)C(=O)Nc1ccccc1C(C)(C)C)C(=O)N[C@@H](CC(=O)O)C(=O)COc1c(F)c(F)cc(F)c1F`, for which the Potency is 6.62 µM (active).
In the case of `CN1CCN(CCOc2cc(OC3CCOCC3)c3c(Nc4c(Cl)ccc5c4OCO5)ncnc3c2)CC1`, the Potency is 1.87 µM (active).
`O=C1NC(=O)C(=Cc2cccc(C(F)(F)F)c2)S1`: the Potency is 8.33 µM (active).
Take `CO[C@H]1C[C@@H]2CC[C@@H](C)[C@@](O)(O2)C(=O)C(=O)N2CCCC[C@@H]2C(=O)O[C@H]([C@H](C)C[C@@H]2CC[C@H](OCCO)[C@H](OC)C2)CC(=O)[C@H](C)C=C(C)[C@@H](O)[C@@H](OC)C(=O)[C@H](C)C[C@H](C)C=CC=CC=C1C`: the Potency is 7.43 µM (active).
With `O=C1NC(=O)C(=Cc2ccc3c(c2)OC(F)(F)O3)S1`, the Potency was 3.32 µM (active).
As for `CO[C@H]1C[C@@H]2CC[C@@H](C)[C@@](O)(O2)C(=O)C(=O)N2CCCC[C@@H]2C(=O)O[C@H]([C@H](C)C[C@@H]2CC[C@H](OP(C)(C)=O)[C@H](OC)C2)CC(=O)[C@H](C)C=C(C)[C@@H](O)[C@@H](OC)C(=O)[C@H](C)C[C@H](C)C=CC=CC=C1C`, the Potency was 18.7 µM (active).
With `Oc1ccc(C2CCN(c3ccnc4ccccc34)CC2)cc1O`, the Potency is 23.5 µM (active).
As for `NS(=O)(=O)c1cccc2c1C(=O)c1cccc(O)c1C2=O`, the Potency is 0.148 µM (active).
Consider `CC=C(C)C(=O)O[C@H]1C(C)=C[C@]23C(=O)[C@@H](C=C(CO)[C@@H](O)[C@]12O)[C@H]1[C@@H](C[C@H]3C)C1(C)C`, for which the Potency was 8.33 µM (active).
With `O=C(NCc1ccncc1)C12C[C@H]3C[C@@H](C1)CC(c1ccc(Cl)cc1)(C3)C2`, the Potency was 13.2 µM (active).
Consider `COc1cc(N2CCC(N3CCN(C)CC3)CC2)ccc1Nc1ncnc(Nc2ccccc2S(=O)(=O)C(C)C)n1`, for which the “viability” value is 476%.
Still for that read-out and setting: in the case of `O=C(O)c1ccc(-c2c[nH]c3ncc(-c4ccccc4)cc23)cc1C1CCCC1` it was 272% (active).
Regarding `OC[C@H]1O[C@@H](n2cnc3c2NC=NC[C@@H]3O)C[C@H]1O`, the Potency is 0.0042 µM (active).
As to `COC1CCC(N(C(=O)C2CCC(C)CC2)c2cc(C3=CCCCC3)sc2C(=O)O)CC1` (stereo not given), the “viability” value is 168%.
In the case of `Cc1ccc(C(=O)Nc2cccc(C(F)(F)F)c2)cc1Nc1nc(-c2cccnc2)nc2c1cnn2C`, the “viability” value was 329%.
Regarding `Cc1[nH]c(C=C2C(=O)Nc3ccc(S(=O)(=O)Cc4c(Cl)cccc4Cl)cc32)c(C)c1C(=O)N1CCC[C@H]1CN1CCCC1`, the Potency was 4.69 µM (active).

By viability is commonly meant a read-out of living cells in per cent, often relative to untreated cells.
